Laboratory results: PubChem BioAssay (NCI)
The panel holds about 83,000 compounds, 20% with a hit somewhere; the sample as a whole holds those more often.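 In brief: 96-well plates, 48 h treatment, single concentration, percent growth endpoint.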 Activity calls are given as the source filed them. Rule for the calls: active = growth percent below 10; inactive = the rest.

Legend:
Test in all cases: NCI-60 one-dose screen, 48 h (100 = growth as untreated, 0 = no growth, -100 = all killed)
Settings in all cases: 10 µM unless noted
NCI-H23 lung = test system: NCI-H23 lung
NCI-H226 lung = test system: NCI-H226 lung
NCI-H322M lung = test system: NCI-H322M lung
HOP-62 NSCLC = test system: HOP-62 NSCLC
NCI-H460 lung = test system: NCI-H460 lung
HOP-92 NSCLC = test system: HOP-92 NSCLC
NCI-H522 lung = test system: NCI-H522 lung
A549/ATCC NSCLC = test system: A549/ATCC NSCLC
786-0 renal = test system: 786-0 renal
COLO 205 colon = test system: COLO 205 colon

Measured: growth

Cn1cc(C=O)c2ccccc21
inactive: NCI-H23 lung 96.4% | NCI-H226 lung 95.2% | NCI-H322M lung 97.8% | HOP-62 NSCLC 95.9% | NCI-H460 lung 104% | HOP-92 NSCLC 87.6% | NCI-H522 lung 98.3% | A549/ATCC NSCLC 104% | 786-0 renal 99.2% | COLO 205 colon 104%

O=C(c1ccncc1)N1N=C(c2ccc(Cl)cc2)CC1c1c[nH]c2ccccc12 (stereo not given)
inactive: NCI-H23 lung 85.9% | NCI-H226 lung 82.7% | NCI-H322M lung 96.3% | HOP-62 NSCLC 75.1% | NCI-H460 lung 96.8% | HOP-92 NSCLC 94.7% | NCI-H522 lung 80.8% | A549/ATCC NSCLC 95% | 786-0 renal 104% | COLO 205 colon 97.9%

CCCCCCCCCCCCNC(=S)N/N=C/c1ccc(Cl)c(Cl)c1
inactive: NCI-H23 lung 109% | NCI-H226 lung 106% | NCI-H322M lung 112% | HOP-62 NSCLC 105% | NCI-H460 lung 112% | HOP-92 NSCLC 122% | NCI-H522 lung 65.7% | A549/ATCC NSCLC 103% | 786-0 renal 106% | COLO 205 colon 106%

Nc1c(C(=O)Nc2ccccc2)sc2nc3c(cc12)CCC3
inactive: NCI-H23 lung 87.9% | NCI-H226 lung 85.3% | NCI-H322M lung 101% | HOP-62 NSCLC 96.4% | NCI-H460 lung 91% | HOP-92 NSCLC 55.6% | NCI-H522 lung 83.9% | A549/ATCC NSCLC 91.2% | 786-0 renal 101% | COLO 205 colon 108%

COc1ccc(/C=c2\sc3n(c2=O)C2C(NN=3)N(C)C(=O)N2C)cc1 (stereo not given)
active: NCI-H460 lung 9.54% | COLO 205 colon -8.52%
inactive: NCI-H23 lung 36.3% | NCI-H226 lung 94.1% | NCI-H322M lung 46.6% | HOP-62 NSCLC 21% | HOP-92 NSCLC 54.7% | NCI-H522 lung 10.1% | A549/ATCC NSCLC 33% | 786-0 renal 23%

COC(=O)c1cc(-c2cccs2)c(C#N)c(N)c1C#N
inactive: NCI-H23 lung 96.7% | NCI-H226 lung 101% | NCI-H322M lung 99.8% | HOP-62 NSCLC 90.3% | NCI-H460 lung 104% | HOP-92 NSCLC 94.2% | NCI-H522 lung 95.4% | A549/ATCC NSCLC 101% | 786-0 renal 100% | COLO 205 colon 109%

CC1Cc2c(N(C)C)ncnc2N(C)c2ccc(Cl)cc21 (stereo not given)
inactive: NCI-H23 lung 50.1% | NCI-H226 lung 85.6% | NCI-H322M lung 73.2% | HOP-62 NSCLC 41.9% | NCI-H460 lung 14.5% | HOP-92 NSCLC 58% | NCI-H522 lung 13.4% | A549/ATCC NSCLC 55.8% | 786-0 renal 31.1% | COLO 205 colon 36%

O=c1oc2cc(OS(=O)(=O)c3ccccc3)c(Cl)cc2c2c1CCCCCC2
inactive: NCI-H23 lung 80.1% | NCI-H226 lung 81.7% | NCI-H322M lung 95.4% | HOP-62 NSCLC 118% | NCI-H460 lung 96.1% | HOP-92 NSCLC 65.7% | NCI-H522 lung 73.2% | A549/ATCC NSCLC 88.2% | 786-0 renal 87.7% | COLO 205 colon 94.4%

O=S(=O)(NCCCNc1nccc(-c2c(-c3ccc(O)cc3)nc3sccn23)n1)c1ccc(F)cc1
active: NCI-H23 lung 1.81% | NCI-H226 lung 3.13% | NCI-H460 lung 1.37% | NCI-H522 lung -1.49% | COLO 205 colon 1.03%
inactive: NCI-H322M lung 17.6% | HOP-62 NSCLC 10% | HOP-92 NSCLC 12.3% | A549/ATCC NSCLC 15.9% | 786-0 renal 16.4%

COc1ccc(/C=C/c2cc(N3CCOCC3)c3cc(F)c(F)cc3n2)cc1OC
inactive: NCI-H23 lung 42.3% | NCI-H226 lung 34.8% | NCI-H322M lung 30% | HOP-62 NSCLC 63.9% | NCI-H460 lung 25.2% | HOP-92 NSCLC 49.7% | A549/ATCC NSCLC 44.6% | 786-0 renal 40.8% | COLO 205 colon 11.8%
active: NCI-H522 lung 7.5%

Cc1ccc(Nc2ncnc3c2sc2ncccc23)cc1
inactive: NCI-H23 lung 101% | NCI-H226 lung 91.7% | NCI-H322M lung 95.9% | HOP-62 NSCLC 103% | NCI-H460 lung 97.6% | HOP-92 NSCLC 106% | NCI-H522 lung 106% | A549/ATCC NSCLC 98.2% | 786-0 renal 101% | COLO 205 colon 107%

CCCCCCCCCCn1cc[n+](C)c1
active: NCI-H522 lung -19.9% | COLO 205 colon 8.8%
inactive: NCI-H23 lung 28.8% | NCI-H226 lung 30.4% | NCI-H322M lung 57.1% | HOP-62 NSCLC 38.2% | NCI-H460 lung 23.6% | HOP-92 NSCLC 51.9% | A549/ATCC NSCLC 32.6% | 786-0 renal 47.8%

O=C1CCC(=O)N1Cc1ccccc1
inactive: NCI-H23 lung 86.7% | NCI-H226 lung 89.5% | NCI-H322M lung 98.2% | HOP-62 NSCLC 107% | NCI-H460 lung 106% | HOP-92 NSCLC 89.9% | NCI-H522 lung 102% | A549/ATCC NSCLC 102% | 786-0 renal 104% | COLO 205 colon 111%

Nc1c(C(=O)Nc2c(Cl)cccc2Cl)sc2nc3c(cc12)CCCCC3
inactive: NCI-H23 lung 78.4% | NCI-H226 lung 61.8% | NCI-H322M lung 85.4% | HOP-62 NSCLC 53.9% | NCI-H460 lung 54.9% | HOP-92 NSCLC 59.4% | NCI-H522 lung 40.1% | A549/ATCC NSCLC 50.3% | 786-0 renal 59.8% | COLO 205 colon 45.3%

Clc1cccc(Cl)c1Cn1c(-c2cncs2)nc2ccccc21
inactive: NCI-H23 lung 71% | NCI-H226 lung 88.6% | NCI-H322M lung 87.5% | HOP-62 NSCLC 97% | NCI-H460 lung 101% | HOP-92 NSCLC 71% | NCI-H522 lung 76.6% | A549/ATCC NSCLC 73.1% | 786-0 renal 87.6% | COLO 205 colon 99.5%

O=C1CCCCN1CCCCC#Cc1ccccc1C#Cc1ccc([N+](=O)[O-])cc1
inactive: NCI-H23 lung 59% | NCI-H226 lung 57.1% | NCI-H322M lung 71% | HOP-62 NSCLC 64.9% | NCI-H460 lung 11.5% | HOP-92 NSCLC 39.6% | NCI-H522 lung 56.3% | A549/ATCC NSCLC 50.1% | 786-0 renal 60.6% | COLO 205 colon 45.8%

Nc1c(C(=O)Nc2cccc(Cl)c2Cl)sc2nc3c(cc12)C(=O)CCC3
inactive: NCI-H23 lung 76.1% | NCI-H226 lung 87% | NCI-H322M lung 76.7% | HOP-62 NSCLC 95.3% | NCI-H460 lung 20% | HOP-92 NSCLC 91.5% | NCI-H522 lung 12.5% | A549/ATCC NSCLC 37.5% | 786-0 renal 92.4% | COLO 205 colon 25.8%

O=C(CC(O)c1ccncc1)c1ccccc1 (stereo not given)
inactive: HOP-62 NSCLC 22.9% | NCI-H460 lung 102% | HOP-92 NSCLC 10.2% | A549/ATCC NSCLC 15.5%
active: NCI-H23 lung -18.6% | NCI-H226 lung 9.03% | NCI-H322M lung -8.53% | NCI-H522 lung -36.6% | 786-0 renal 9.96% | COLO 205 colon -54.7%

COc1cc(OC)c(C(=O)/C=C/c2cccc(C(F)(F)F)c2)c(OC)c1
inactive: NCI-H226 lung 25.1% | NCI-H322M lung 13.2% | HOP-62 NSCLC 18.7% | 786-0 renal 13.4% | COLO 205 colon 12.9%
active: NCI-H23 lung 5.06% | NCI-H460 lung -1.87% | HOP-92 NSCLC 2.76% | NCI-H522 lung -31.8% | A549/ATCC NSCLC 6.1%

NS(=O)(=O)c1ccc(NCC(=O)Nc2ccc(-c3nc4ccccc4s3)cc2)cc1
inactive: NCI-H23 lung 74.7% | NCI-H226 lung 83.7% | NCI-H322M lung 88% | HOP-62 NSCLC 118% | NCI-H460 lung 92.5% | HOP-92 NSCLC 73.5% | A549/ATCC NSCLC 92.6% | 786-0 renal 12.1% | COLO 205 colon 98.5%
active: NCI-H522 lung -63.8%

COC(=O)CCCCCCN=Cc1c(O)c(O)c(C(C)C)c2cc(C)c(-c3c(C)cc4c(C(C)C)c(O)c(O)c(C=NCCCCCCC(=O)OC)c4c3O)c(O)c12
active: NCI-H460 lung 6.7% | HOP-92 NSCLC 7.71% | NCI-H522 lung -6.49%
inactive: NCI-H23 lung 19.5% | NCI-H226 lung 77.3% | NCI-H322M lung 45.2% | HOP-62 NSCLC 24% | A549/ATCC NSCLC 29.7% | 786-0 renal 29% | COLO 205 colon 15.7%

COc1ccc(/C(=N/O)c2cc(OC)c(OC)c(OC)c2)c(OC)c1N
active: NCI-H522 lung 0.281%
inactive: NCI-H23 lung 51.9% | NCI-H226 lung 80.7% | NCI-H322M lung 48.4% | HOP-62 NSCLC 33.7% | NCI-H460 lung 14.5% | HOP-92 NSCLC 53.2% | A549/ATCC NSCLC 45.6% | 786-0 renal 30.6% | COLO 205 colon 20.2%

Clc1ccc([I+]c2ccc(Cl)cc2Cl)c(Cl)c1
inactive: NCI-H23 lung 18% | NCI-H226 lung 102% | NCI-H322M lung 77.2% | HOP-62 NSCLC 36.5% | NCI-H460 lung 81% | HOP-92 NSCLC 14.9% | A549/ATCC NSCLC 76% | 786-0 renal 11.2%
active: NCI-H522 lung -91.1% | COLO 205 colon -79.2%

N#CC1=C(N)OC2=C(C(=O)CCC2)C1c1ccco1 (stereo not given)
inactive: NCI-H23 lung 97.1% | NCI-H226 lung 103% | NCI-H322M lung 99.1% | HOP-62 NSCLC 91.3% | NCI-H460 lung 110% | HOP-92 NSCLC 106% | NCI-H522 lung 92.7% | A549/ATCC NSCLC 101% | 786-0 renal 101% | COLO 205 colon 110%

CCOC(=O)/C=C\C(=O)NC(N)=O
inactive: NCI-H23 lung 102% | NCI-H226 lung 96.9% | NCI-H322M lung 104% | HOP-62 NSCLC 87.8% | NCI-H460 lung 110% | HOP-92 NSCLC 94.5% | NCI-H522 lung 90.3% | A549/ATCC NSCLC 77.8% | 786-0 renal 103% | COLO 205 colon 115%

COc1cc(NS(C)(=O)=O)ccc1Nc1c2ccc([N+](=O)[O-])cc2nc2c(C)cccc12
active: NCI-H23 lung -0.0901% | NCI-H226 lung -23.6% | HOP-62 NSCLC -2.67% | NCI-H460 lung -25.4% | HOP-92 NSCLC -23.8% | NCI-H522 lung -25.8% | A549/ATCC NSCLC -35.8% | 786-0 renal -3.37%
inactive: NCI-H322M lung 39.6% | COLO 205 colon 25.3%

CC(=O)Nc1nc(C(=O)N2N=C(C)/C(=C/c3ccc(Cl)cc3)C2=O)cs1
inactive: NCI-H23 lung 102% | NCI-H226 lung 106% | NCI-H322M lung 99% | HOP-62 NSCLC 97% | NCI-H460 lung 105% | HOP-92 NSCLC 95.7% | NCI-H522 lung 44.7% | A549/ATCC NSCLC 103% | 786-0 renal 100% | COLO 205 colon 104%
